Holding throughout (assay type): functional
Experiment [1] deals with Solute carrier family 2, facilitated glucose transporter member 1 (Homo sapiens) (UniProt P11166). Put plainly: ST_JUDE_LEISH: Cytotoxicity at 2uM final concentration against transgenic Leishmania Mexicana promastigotes LmGLUT1 that are glucose transport deficient and complemented with the human glucose transporter GLUT1. Activity is measured by DNA content using SYBR green in vitro.

The target in experiment [2] is Hexose transporter 1 (Plasmodium falciparum) (UniProt O97467). Description: ST_JUDE_LEISH: Cytotoxicity at 2uM final concentration against transgenic Leishmania Mexicana promastigotes LmPfHT that are glucose transport deficient and complemented with the Plasmodium falciparum hexose transporter. Activity is measured by DNA content using SYBR green in vitro.
Experiment [3] addresses Glucose transporter (Leishmania mexicana) (UniProt O61059). Description: ST_JUDE_LEISH: Cytotoxicity at 2uM final concentration against transgenic Leishmania Mexicana promastigotes LmGT2 that are glucose transport deficient and complemented with the L. Mexicana glucose transporter 2. Activity is measured by DNA content using SYBR green in vitro.

Structures are written as SMILES.

Solute carrier family 2, facilitated glucose transporter member 1 (Homo sapiens), sequence (P11166 whole entry): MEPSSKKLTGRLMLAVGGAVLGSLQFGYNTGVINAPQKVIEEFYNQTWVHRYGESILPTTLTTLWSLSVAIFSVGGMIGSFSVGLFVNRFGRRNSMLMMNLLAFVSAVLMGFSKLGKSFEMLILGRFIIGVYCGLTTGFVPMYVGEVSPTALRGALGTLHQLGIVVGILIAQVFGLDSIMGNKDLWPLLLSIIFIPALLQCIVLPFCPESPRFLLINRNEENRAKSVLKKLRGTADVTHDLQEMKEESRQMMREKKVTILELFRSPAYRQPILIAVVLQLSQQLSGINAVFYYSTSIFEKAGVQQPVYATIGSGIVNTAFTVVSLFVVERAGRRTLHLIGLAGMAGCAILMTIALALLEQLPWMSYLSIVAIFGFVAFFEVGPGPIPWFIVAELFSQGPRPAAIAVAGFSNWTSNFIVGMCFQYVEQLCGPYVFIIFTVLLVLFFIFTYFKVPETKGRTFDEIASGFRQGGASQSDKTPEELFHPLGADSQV

In the case of `CCN(CC)CCOc1ccc(C(O)(C#CC(O)(c2ccc(Br)cc2)c2ccc(OCCN(CC)CC)cc2)c2ccc(Br)cc2)cc1` (configuration not stated), the inhibition in experiment [1] worked out at 4.97%; in experiment [2] it was 5%; in experiment [3], 3.37%.
On to `CCCN1CCN(CCCNC(=O)c2cc3c(Cl)nc4ccc(C)cc4c3s2)CC1`, for which the inhibition in experiment [1] was -1.56%; in experiment [2] it was 1.08%; in experiment [3], -1.97%.
As to `Cc1cc(N)nc2ccc(-c3ccc(CCN)cc3)cc12`, the inhibition in experiment [1] is 2.07%; in experiment [2], 3.64%; in experiment [3], 0.96%.
The corresponding values for `Cc1ccc(CN2CCC(C(=O)Nc3ccc(-c4cc5ccccc5[nH]4)cc3)CC2)o1` are 17.3%, 9.24% and 4.6%.
As to `CN(C)CCOc1cccc(NC(=O)Nc2ccc(-c3ccccc3)cc2)c1`, the results for the inhibition in experiment [1], in experiment [2] and in experiment [3] were 2.67%, 1.78% and 1.53%, respectively.
Consider `O=S(=O)(Nc1cccc(CCN2CCCCC2CCN2CCCC2)c1)c1ccc2ccccc2c1` (configuration not stated), for which the inhibition is 0.63% in experiment [1], -0.31% in experiment [2] and -3.3% in experiment [3].
Turning to `Cc1ccc(-n2cc(CNCCCn3ccnc3)c(-c3cccc(C)c3)n2)cc1`, the figures for the inhibition in experiment [1], in experiment [2] and in experiment [3] were 4.3%, 6.62% and 3.71%, respectively.
The corresponding values for `Cc1cc(NC(=O)NCCN2CCC(NC(=O)c3ccc(Cl)cc3)CC2)c2ccccc2n1` are 1.7%, 1.76% and 2.94%.
As for `Cc1cc(C2CCN(CCCCNC(=O)c3ccc(NC(=O)c4ccc(Cl)cc4)cc3)CC2)c(C)cc1OCc1cccnc1`, the results for the inhibition in experiment [1], in experiment [2] and in experiment [3] were 0.04%, -0.98% and -0.82%, respectively.
The corresponding values for `O=C(Nc1cccnc1)c1cc(-c2cccnc2)nc2ccc(Br)cc12` are 7.01%, 1.51% and -1.18%.
Take `COc1cc2c(cc1C(F)(F)F)N(C(=O)Nc1cc(F)cc(-c3cncnc3)c1)CC2`: the inhibition is 11.6% in experiment [1], 1.94% in experiment [2] and 0.07% in experiment [3].
Consider `Cc1cc(C2CCN(CCCCNC(=O)c3ccc(-c4ccc(C(F)(F)F)cc4)cc3)CC2)c(C)cc1OCCO`, for which the inhibition worked out at 5.21% in experiment [1], 5.28% in experiment [2] and 2.63% in experiment [3].
For the molecule `Cc1cc2nc(-c3ccc(C(=O)NCc4ccc(C(C)(C)C)cc4)cc3)[nH]c2cc1C`, the inhibition in experiment [1] is 3.51%; in experiment [2] it was 2.34%; in experiment [3], -0.6%.
As for `Cc1nn(-c2cccc(C(F)(F)F)c2)c2sc(C(=O)NC3CCN(C(C)C)CC3)cc12`, the inhibition is 1.73% in experiment [1], -1.04% in experiment [2] and 1.61% in experiment [3].
The corresponding values for `CCNc1cc(C(=O)N[C@@H](Cc2ccccc2)[C@H](O)CNC(C)(C)CCCC(C)C)cc(N2CCCCS2(=O)=O)c1` are -0.28%, 0.88% and -0.83%.
`Cc1cc(OCCCN2CCC(NC(=O)c3ccc(Br)cc3)C2)c2ccccc2n1` (configuration not stated): the inhibition in experiment [1] is 24.3%; in experiment [2], 19.2%; in experiment [3] it was 13.4%.
For `Cc1ccc(-n2cc(CNCCc3nc(C)c[nH]3)c(-c3ccc(F)cc3)n2)cc1` the same measures were 4.34%, 3.49% and 2.6%.
The corresponding values for `NCc1ccc(-c2cccc(CNC3CCN(Cc4ccccc4)CC3)c2)cc1` are 5.2%, 5.95% and 3.72%.
For `Cn1c(Nc2cc(C(C)(C)C)on2)nc2cc(Nc3ccnc(Nc4cccc(S(=O)(=O)N5CCOCC5)c4)n3)ccc21` the same measures were 5.63%, 2.67% and -0.88%.
Take `O=C(Nc1ccc(Oc2ccccc2)cc1)N(CCN1CCCC1)Cc1ccc(-c2ccc(CN3CCNCC3)cc2)cc1`: the inhibition in experiment [1] turned out to be 0.02%; in experiment [2], 1.54%; in experiment [3], 0.38%.
For `CN(C)CCNC(=O)[C@H](Cc1ccccc1)NC(=O)c1ccc(O)c(-c2ccc(Cl)c(Cl)c2)c1` the same measures were -0.64%, 1.18% and -2.32%.
`CN(C)C(CNC(=O)c1cc(-c2ccncc2)c(-c2cc3ccccc3[nH]2)o1)c1ccccc1` (configuration not stated): the inhibition in experiment [1] was determined as 3.53%; in experiment [2], 2.32%; in experiment [3] it was 2.06%.
For `CCc1ccc(CN2CCC(NC(=O)c3ccc(-c4ccccc4F)s3)CC2)cc1` the same measures were 0.37%, 0.03% and -5.91%.
The corresponding values for `COc1ccc2nccc(N3CCC(CCNCc4ccc5c(n4)NC(=O)CS5)CC3)c2c1` are 6.54%, 9.44% and 2.78%.
For `CC(C)(C)OC(=O)NCCc1cccc(-c2c[nH]c3ncc(-c4cccc(NS(C)(=O)=O)c4)cc23)c1` the same measures were -0.22%, -2.71% and 7.65%.
As for `CCC(C)(C)NC(=O)C(c1cccc(OC)c1)N(C(=O)CNC(=O)c1cccs1)c1ccc2c(c1)OCCO2` (configuration not stated), the inhibition in experiment [1] was found to be 6.74%; in experiment [2] it was 6.4%; in experiment [3], 6.92%.
Turning to `Cc1ccc(NCc2cccc(F)c2)cc1S(=O)(=O)N[C@@H]1CCN(C#N)C1`, the inhibition in experiment [1] worked out at 7.1%; in experiment [2], 3.53%; in experiment [3], 1.18%.
For `O=C(Nc1cccc([N+](=O)[O-])c1)Nc1ccc(Cl)c(C(F)(F)F)c1` the same measures were -1.69%, 1.56% and 0.73%.
In the case of `Cn1ccc(C(=O)Nc2ccc3c(c2)CN(Cc2ccc(N4CCCC4)o2)CCC3)n1`, the values for the inhibition in experiment [1], in experiment [2] and in experiment [3] were 28.5%, 54.6% and -0.65%, respectively.
For `Cc1cc(CN2CCC(C(=O)Nc3ccc(-c4nc5ccccc5[nH]4)cc3)CC2)oc1C` the same measures were 13.2%, 16% and 2.24%.
For `N[C@@H](CCNC1CCN(c2cccc(C(F)(F)F)c2)CC1)Cc1ccc(F)c(F)c1`, the inhibition in experiment [1] amounted to 99.5%; in experiment [2] it was 54.5%; in experiment [3], 101%.
The corresponding values for `Nc1nc(N)c2c3c(ccc2n1)NCCC3` are -0.04%, 0.47% and -0.59%.
On to `CCCCCCCCNCc1c(O)ccc2ccccc12`, for which the results for the inhibition in experiment [1], in experiment [2] and in experiment [3] were 3.46%, 3.25% and 5.48%, respectively.
For `CC(C)(C)c1ccc(CN2CCCCC(NC(=O)c3cc(-c4cccc(Cl)c4)cs3)C2)cc1` (configuration not stated) the same measures were -0.16%, -0.87% and -6.21%.
